# Most compounds without a hit are left out; they make up all but 3.3% or so of the library.
# PLK1 PBD inh: PLK1 (human) polo-box domain binding inhibition; AID 720504; Plk1 PBD binding of FITC phosphopeptide, fluorescence polarization; 2.8% of 360,000 active; Potency, µM, without a hit: max response, negative = inhibition, usual class: inhibitors; P53350; note: potency is the fitted concentration of half-maximal effect; series mostly up to about 57 µM; nearly all actives have a fitted effect of over 65% in size
# USP2a block: blocks human ubiquitin-specific protease USP2a; USP2 core, Ub-CHOP2 coupled fluorogenic reporter, 485/531; 0.01% of 330,000 active; O75604; Potency, µM (highest dose often 38.3 µM), for the others: top-dose activity change, negative = inhibition, usual class: inhibitors; AID 463254;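 note: potency is the fitted concentration of half-maximal effect; plate controls were DMSO wells for no effect and full inhibition by NEM control for full effect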
#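 Cell-free coupled assay: 10nM USP2 core preincubated 30min RT with compound in Tris-HCl pH 8.0/CaCl2/CHAPS buffer, then 25nM Ub-CHOP2 and 25nM reporter substrate; fluorescence (Ex 485/Em 531) read after 60min RT, normalized to NEM inhibition, concentration-response curves fitted.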
# WRN helicase inh: WRN helicase (human) inhibition. WRN helicase unwinding, fluorescent forked duplex, kinetic. Potency, µM (top dose mostly 114 µM), for the others: at the top dose activity change, negative = inhibition, hits mostly inhibitors. Q14191. 0.46% of 360,000 active. AID 651768; note: potency is the fitted concentration of half-maximal effect; nearly all actives have a fitted effect of over 55% in size
#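 Kinetic red-fluorescence monitoring (525/598 nm) tracks WRN helicase activity after 100 nM fluorophore-quencher forked duplex and 2 mM ATP are added to 20 nM enzyme pretreated 15 min at room temperature with compound.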
# USP1 inh: USP1/UAF1 (human) deubiquitinase inhibition. Potency, µM (doses to about 57.1 µM), inactives show at the top dose activity change, negative = inhibition, hits mostly inhibitors. 0.23% of 390,000 active. AID 743255. O94782. recombinant USP1/UAF1, Ub-Rhodamine cleavage fluorescence; note: potency is the fitted concentration of half-maximal effect; nearly all actives have a fitted effect of over 60% in size
#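 USP1/UAF1 complex (1 nM) preincubated 15 min at room temperature with compound, then Ub-Rho substrate (150 nM final) added. Kinetic fluorescence at 480/540 nm over 6 reads at 60 s intervals; 50 mM HEPES pH 7.8, 0.5 mM EDTA, 0.1 mg/ml BSA, 1 mM TCEP, 0.01% Tween-20.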
# PI5P4K alpha inh: inhibitors of human PI5P4K alpha; AID 652105; P48426; max response, %; PI5P4Kalpha enzyme, ADP-Glo luminescence, 60 min; hits give low values; 1.2% of 330,000 active; active = max response of -50% or lower; inconclusive = between -30% and -50%; inactive = -30% or higher; note: value at the top dose of about 77 µM
#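 qHTS, 1536-well: enzyme/substrate mix, compound by pin tool, 5 microM ATP final; RT 60 min; ADP-Glo reagents 1 (45 min) then 2 (30 min); luminescence.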
# TbPYK inh: Trypanosoma brucei pyruvate kinase inhibition, cherry-pick confirmation; shares compounds with PLK1 PBD inh; recombinant TbPYK, Kinase-Glo ATP luminescence; Potency, µM (series often up to 76.9 µM), for inactives: top-dose activity change, negative = inhibition, usual class: inhibitors; 67% of 890 active; note: potency is the fitted concentration of half-maximal effect; nearly all actives have a fitted effect of over 70% in size
# TbPYK ADP-Glo: inhibits T. brucei pyruvate kinase in orthogonal ADP-Glo assay | shares compounds with PLK1 PBD inh | recombinant TbPYK, ADP-Glo luminescence, 60 min | Potency, µM (highest dose often 76.9 µM), for inactives: at the top dose activity change, negative = inhibition, usual class: inhibitors | 62% of 890 active | AID 720584; note: potency is the fitted concentration of half-maximal effect; nearly all actives have a fitted effect of over 75% in size
# Active calls of the source: *; ? = inconclusive; / = no result shown. Unless noted, calls come from the whole dose curve; as a rule, active = well fitted curve in the direction sought with a large enough effect; inconclusive = small, poorly fitted or top-dose-only effect, or another doubt; inactive = no such curve, though single readings can be large; an effect the other way counts as inactive or inconclusive. Unless noted, % is set by controls: 0 for no effect and ±100 for the full control effect.
SMILES,PLK1 PBD inh,USP2a block,WRN helicase inh,USP1 inh,PI5P4K alpha inh,TbPYK inh,TbPYK ADP-Glo
CCCS(=O)(=O)c1cscc1NC(=O)c1c(-c2c(F)cccc2Cl)noc1C,4%,-1%,-8%,-9%,6,13µM*,14µM*
CC1=C(C(=O)Nc2ccc(Cl)cc2)C(c2cccs2)n2nc(SCc3cccc(C)c3)nc2N1 (stereo unspecified),/,/,/,-15%,/,/,/
Cc1nc(-c2ccc(C(=O)N3CCCC3)cc2)cs1,-9%,16%,-30%,-12%,?,?,10%
O=C1C=CC2=C3c4cc(O)c(O)cc4CC3(O)COC2=C1O (stereo unspecified),27µM*,/,4.5µM*,-22%,-90*,7.1µM*,4µM*
CC(C)(C)OC(=O)N1CCC(c2c(C(=O)N3CCN(C(=O)c4ccco4)CC3)cnn2-c2ccccc2)CC1,/,/,/,15%,/,/,/
c1ccc(Cc2nn3c(C4COc5ccccc5O4)nnc3s2)cc1 (stereo unspecified),21µM*,0%,-13%,-8%,/,?,?
CC(=O)C(Sc1nn(C)c(=S)s1)C(=O)Nc1ccccc1 (stereo unspecified),27µM*,0%,-21%,-11%,-83*,20µM*,28µM*

# Source: PubChem BioAssay (National Center for Advancing Translational Sciences (NCATS))
